# LmPK inhibitor – blocks Leishmania mexicana pyruvate kinase activity; Q27686; purified LmPK, Kinase-Glo ATP luminescence, 1 h; Potency, µM (highest dose often 57.5 µM), for the others: at the top dose activity change, negative = inhibition, most hits filed as inhibitors; 0.37% of 290,000 active; further: potency means the concentration at half of the fitted maximal effect; on the % scale 0 is the no-effect control and ±100 the full control effect
#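 Kinase-Glo luminescence read after 1 h RT reaction of 0.1 nM LmPK with 0.5 mM PEP and 0.1 mM ADP. Activity scaled between uninhibited and enzyme-free controls.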
# Cycloheximide cs – affects cycloheximide protein synthesis inhibition readout, counter-screen | max response, % | AID 2314 | 12% of 300,000 active | cell reporter, cycloheximide protein synthesis inhibition counterscreen; in the data active means max response mostly above about 13%, no sharp cut-off; inactive means mostly below about 14%; further: read at 38.3 µM for the half of the compounds with a filed dose; 0% is about no effect
# Giardia FBPA inh – inhibitors of Giardia lamblia fructose-1,6-bisphosphate aldolase; purified Giardia FBPA; 0.71% of 290,000 active; A8B2U2; Potency, µM (series often up to 59.6 µM), inactives show at the top dose activity, negative = inhibition, hits mostly inhibitors; further: potency means the concentration at half of the fitted maximal effect; on the % scale 0 is the no-effect control and ±100 the full control effect; nearly all actives have a fitted effect of over 55% in size
# Target sequence (A8B2U2 whole entry, looked up): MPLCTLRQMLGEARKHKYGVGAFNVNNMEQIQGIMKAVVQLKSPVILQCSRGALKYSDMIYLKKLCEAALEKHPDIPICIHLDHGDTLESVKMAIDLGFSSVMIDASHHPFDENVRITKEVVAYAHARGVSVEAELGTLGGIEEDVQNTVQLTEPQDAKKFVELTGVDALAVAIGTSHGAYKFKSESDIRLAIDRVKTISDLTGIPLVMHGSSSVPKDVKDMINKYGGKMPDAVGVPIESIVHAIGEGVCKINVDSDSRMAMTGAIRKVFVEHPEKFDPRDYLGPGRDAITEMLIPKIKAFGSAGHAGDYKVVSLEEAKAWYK
#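 40 nM FBPA preincubated 10 min at RT with compound (up to 57.5 uM final), then substrate plus GAPDH/TPI/NAD/arsenate coupling and diaphorase/resazurin added. Fluorescence read after 20 min at RT, 525/598 nm.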
# Sm TGR block – blocks Schistosoma mansoni thioredoxin glutathione reductase | Q962Y6 | purified TGR, DTNB reduction, TNB absorbance 405 nm | Potency, µM (top dose mostly 114 µM), inactives show at the highest dose activity change, negative = inhibition, actives largely listed as inhibitors | 3% of 360,000 active | AID 485364; further: potency means the concentration at half of the fitted maximal effect; on the % scale 0 is the no-effect control and ±100 the full control effect; nearly all actives have a fitted effect of over 60% in size
#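 TGR 20 nM + NADPH 100 uM (dispensed conc.), cpd preinc 15 min RT; start with NADPH (500 uM addition) then DTNB (15 mM addition). Kinetic TNB absorbance, 405 nm filter. Four-parameter Hill fit across titration.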
# Tb PYK inh – T. brucei pyruvate kinase inhibition | Q57TT1 | TbPYK enzyme, Kinase-Glo Plus ATP luminescence, 45 min | Potency, µM (highest dose often 76.8 µM), for the others: top-dose activity, negative = inhibition, actives largely listed as inhibitors | 0.12% of 410,000 active; further: potency means the concentration at half of the fitted maximal effect; on the % scale 0 is the no-effect control and ±100 the full control effect; nearly all actives have a fitted effect of over 50% in size
#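 ADP (130 uM final) triggers the TbPYK reaction after compound addition; incubation is 45 min at room temperature. Kinase-Glo Plus is then added and luminescence imaged. Normalized data are fitted to concentration-effect curves.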
# Shiga inhibitor – inhibitors of Shiga toxin in Vero cells; Vero cells, Shiga toxin protein synthesis inhibition reporter; inhibition, % at 38.7 µM; 9.2% of 290,000 active; in the data active means inhibition mostly above about 28%, no sharp cut-off; inactive means mostly below about 43%; further: 0% is about no effect
# The depositor's hits bear a star; ? = inconclusive; · = no result shown; + = active, no number; [ ] = another dose, or the depositor's remark. This excerpt belongs to a sample that is enriched for hits. Unless noted, the call rests on the fitted dose curve; in most records, active means well fitted curve in the direction sought with a large enough effect; inconclusive means small, poorly fitted or top-dose-only effect, or another doubt; inactive means no such curve, though single readings can be large; an effect the other way counts as inactive or inconclusive.
SMILES,LmPK inhibitor,Cycloheximide cs,Giardia FBPA inh,Sm TGR block,Tb PYK inh,Shiga inhibitor
COc1ccc(C(=O)NCc2nc3ccccc3[nH]2)cc1OC,1%,-2,-30%,0%,-3%,-8
COCCNc1c(-c2ccc(OC)cc2)nc2ccc(Cl)cn12,-2%,29,?,·,-7%,62*
NS(=O)(=O)c1ccc(N=Nc2c(O)[nH]c(=S)[nH]c2=O)cc1,-22%,-1,19%,-7%,-11%,5
COc1cccc(CNS(=O)(=O)c2cc3c(cc2Cl)NC(=O)CO3)c1,0%,-2,-7%,-11%,1%,-6
O=C(COc1ccccc1O)Nc1ccc(Cl)cc1,1%,28*,-2%,0%,-2%,56*
CCOC(=O)c1c(S(=O)(=O)NCC(=O)Nc2cccc(CC)c2)c(C)n(C)c1C,·,·,·,12%,-4%,·
Cc1ccccc1-c1nnc(SCc2ccccc2F)o1,-7%,58*,0%,-27%,6%,87*
O=C(Nc1ccc(N2CCCC2)c(Cl)c1)c1ccccc1[N+](=O)[O-],0%,27*,-17%,-6%,-11%,15
COc1ccc(OC)c(/C=C/C(=O)N2CCCc3ccccc32)c1,1%,18,-16%,6%,-1%,54
CCOCC(=O)Nc1nnc(COc2ccc(Cl)cc2)s1,3%,17,3%,-14%,-21%,12
CCOc1ccccc1C=Nc1ccccc1C(=O)Nc1ccccc1,3%,16*,-1%,5%,-1%,68*
Cn1c(=O)c2c(nc(N3CCOCC3)n2Cc2ccccc2F)n(C)c1=O,·,·,·,7%,-7%,·
CCOC(=O)c1ccc(N2CCN(c3ccccc3OC)CC2)c(NC(=O)Nc2ccc(CC)cc2)c1,·,·,·,5%,-1%,·
CCN1C[C@@]2(COC)C3[C@@H](OC)[C@H]4[C@@H]1[C@@]3(C1C[C@H]3[C@H](OC(=O)c5ccccc5)C1[C@]4(OC(C)=O)C[C@H]3OC)[C@@H](OC)C[C@H]2O (some centres not stated),·,·,·,·,-11%,·
C/C(CC(=O)N1CCN(C=O)CC1)=N\NC(=O)c1ccc([N+](=O)[O-])cc1,8%,20*,?,?,-15%,64
CC1=NN(C(=O)c2ccoc2C)C(O)(C(F)(F)F)C1 (configuration not stated),-2%,50*,2%,8%,-3%,44*
C/C(=N\NC(=O)c1nc2ccccn2c1C)c1cc2ccccc2o1,2%,18,-7%,6%,-3%,32
OC(CCCN1CCCCC1)(c1ccccc1)c1ccc(C(F)(F)F)cc1 (configuration not stated),·,·,·,·,-3%,·
CCc1ccc(CN2CCN(c3ncccn3)CC2)cc1,8%,26*,?,20%,8%,·
O=C(Nc1sc2c(c1C(=O)NC1CCCCC1)CCC2)c1ccco1,0%,16,5%,?,0%,26
COc1ccc(C(=O)Sc2nncc3ccccc23)cc1,4%,20*,-5%,20µM*,-12%,37
O=C(COc1ccc2ccc(=O)oc2c1)NCc1ccccn1,-5%,-2,·,-3%,0%,-11
COc1ccc(OC)c(-c2cc(C(=O)NCc3ccco3)no2)c1,5%,8,-2%,-12%,-1%,32
CCc1cccc(NC(=O)c2cc3c(=O)[nH]c4ccccc4c3n2C)c1,·,·,·,-7%,-8%,·
CC(=O)Nc1ccc(S(=O)(=O)N2CCc3nc(COc4ccccc4)c4c(c3C2)CO[C@@H](C)C4)cc1,-5%[11.5 µM],·,10%[12.9 µM],·,·,·
SMILES,LmPK inhibitor,Cycloheximide cs,Giardia FBPA inh,Sm TGR block,Tb PYK inh,Shiga inhibitor
CC1(C)CC(=O)C(C(C#Cc2ccccc2)C2=C(O)CC(C)(C)CC2=O)=C(O)C1,1%,9,·,4µM*,?,21
CC(C)CC(=O)Nc1ccc(-c2nc3ccccc3c(=O)o2)cc1,-3%,-3,-2%,-7%,-5%,-4
COC(=O)c1ccc(/C=C/c2ccc3cccc(OC(C)=O)c3n2)cc1,?,57*,-26%,-1%,-11%,117*
CCCCC(=O)Nc1ccc2c(c1)nc1n2CCSC1,5%,27*,2%,34%,-2%,65*
Cc1ccc(NC(=O)c2c3c(nc4ccccc24)CCC3)cc1S(=O)(=O)N(C)C,14%,37*,-13%,-9%,-1%,50*
CCN(CC)c1ccc(NC(=O)C2CCN(S(=O)(=O)c3ccc4c(c3)oc(=O)n4C)CC2)c(C)c1,·,·,·,-6%,-8%,·
CC(C)NC(=O)CSc1nc(-c2ccccc2)cs1,-3%,26*,5%,0%,6%,89*
N#Cc1ccc(CN2CC[C@@]3(CCCN(C(=O)c4ccco4)C3)C2)cc1,·,·,0%,·,-3%,·
Nn1c(COc2ccc(Cl)cc2)nc2ccccc2c1=O,-2%,24*,0%,-8%,1%,+
CC(C)Sc1nc2ccccc2[nH]1,3%,8,0%,-12%,2%,28
Cc1nc2c(ccc3nc(NC(=O)Cc4ccccc4)sc32)s1,-1%,36*,-2%,0%,1%,36*
CCOC(=O)c1c(C)oc2nc(C)nc(NCc3ccccc3Cl)c12,·,·,·,6%,-2%,·
CSCc1ccc(C(=O)Nc2ccc(C(N)=O)cc2)cc1,?,28*,5%,2%,-3%,50*
Cc1ccc2[nH]c(=O)c(CN(Cc3ccccc3)C(=S)NCCCN(C)C)cc2c1,16µM*,26*,-5%,2%,-6%,48*
CCc1ccc2c(COC(=O)c3n[nH]c4ccccc34)cc(=O)oc2c1,8%,46*,-5%,3%,10%,94*
C/C(=N\NC1=NCCN1)c1ccc(N)c([N+](=O)[O-])c1,-3%,12*,-1%,6%,-5%,6
COC(=O)c1ccccc1S(=O)(=O)Nc1ccc2cn[nH]c2c1,3%,3,-23%,2%,-22%,29
Fc1ccc(-[n+]2nc(Nc3ccccc3)sc2-c2c3ccccc3cc3ccccc23)cc1,2%,32*,22µM*,-1%,1%,41*
Fc1cccc(/C=N/Nc2nc3ccccc3[nH]2)c1,-8%,40*,-4%,-8%,-23%,84*
CCN(CC)CCCNC(=O)c1nn(C)c2c1CS(=O)(=O)c1ccccc1-2,·,·,·,0%,1%,·
CCOc1ccc(-c2cc3nc(C4CCN(C(=O)OC(C)(C)C)CC4)c(C(=O)Nc4ccc(C)c(F)c4)cn3n2)cc1,·,·,·,-2%,3%,·
C=CCOc1ccc(/C=N/NC(=O)C(=O)N2CCCCCC2)cc1OC,-4%,-2,0%,-6%,2%,33
O=C(c1ccccc1)c1coc2c1C(=O)c1ccccc1C2=O,-5%,33*,-22%,-28%,-7%,94*
CCCSCCCNC(=O)c1ccc2nc(Cc3ccccc3)oc2c1,·,·,·,18%,-5%,·

# High-throughput results (PubChem BioAssay)
